Measurements as given in the supplement of paper PMC12636033.
± gives the standard deviation of the averaged measurements. Over roughly 33,000 sequences, “E-score (rank enrichment, -0.5 to 0.5)” has its median near -0.0075; the highest 2% begin near 0.23. The sample as a whole holds a higher share of the highest values than the screen did.

What follows are sequences tested on WT Max(13-93) synthetic (M65Nle) (assay: PBM 8-mer E-score (E-score (rank enrichment, -0.5 to 0.5)); higher = stronger preferential binding).
Description: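 Protein binding microarray (universal PBM chip covering all 10-mers in fixed probe flanks) with chemically synthesized human Max(13-93) bHLH-LZ analogs (not full-length Max) bearing noncanonical residues (hArg, Tha, Aib, Nle at 65) and aromatic Cys staples. Read-out per 8-mer (and its reverse complement): E-score (rank-based enrichment, -0.5 to 0.5) and Z-score of median probe intensity.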

Sequence	PBM 8-mer E-score
AATTATAG	0.279 ± 0.07
CAAACAAA	0.0821 ± 0.1
AAGGCTCC	-0.199 ± 0.056
AGCAAACC	0.102 ± 0.14
ACATAACA	0.215 ± 0.0054
GAAAATGA	0.0385 ± 0.12
CCCTATTC	0.0618 ± 0.016
GTATGATA	0.235 ± 0.0072
ATAGTCTC	0.0149 ± 0.021
AATGTAAT	0.12 ± 0.11
AACACATG	0.368 ± 0.0069
CACGCGCG	0.224 ± 0.034
ATAACACG	0.307 ± 0.0054
CTCGATAA	-0.0814 ± 0.087
CCGTGTGC	-0.0611 ± 0.063
AGGGTAGA	-0.0604 ± 0.015
ACGTGCGC	0.279 ± 0.03
AATAGGCA	0.118 ± 0.0074
ATGTGCAG	0.0828 ± 0.0059
TAATGGTA	0.0384 ± 0.1
AACATAAG	0.097 ± 0.013
AGGTGACC	-0.1467 ± 0.00024
TAAAACCA	0.148 ± 0.056
GTGATTAA	0.296 ± 0.066
GGTGTGCA	-0.0425 ± 0.051

Sequence	PBM 8-mer E-score
CCCCTGGC	-0.127 ± 0.042
CCCATACA	0.0285 ± 0.11
AACGTTCT	0.0268 ± 0.08
CCGACACA	-0.052 ± 0.075
AATCATGG	0.0882 ± 0.19
CGTGTAAG	0.113 ± 0.075
AGTAAACG	0.0125 ± 0.018
GACATGCC	0.167 ± 0.019
GAGCTGGA	-0.13 ± 0.0049
AGCACGTG	0.4878 ± 0.00074
CATAATTA	0.236 ± 0.025
CATTATTC	0.137 ± 0.063
ACCTCGAT	-0.1167 ± 0.00076
AACATAAT	0.252 ± 0.011
ACATGTAG	0.329 ± 0.031
ATTCAACC	-0.0085 ± 0.021
CAATAATG	0.0933 ± 0.042
GAAGGTAC	-0.096 ± 0.22
AAATAACA	0.198 ± 0.039
ACCCTATC	-0.0509 ± 0.049
TTACTAAA	0.109 ± 0.064
GGTGTTTA	-0.0165 ± 0.02
AATGCATT	0.345 ± 0.024
CCGCTCGC	-0.0861 ± 0.086
ATAAATAT	0.267 ± 0.0039

Sequence	PBM 8-mer E-score
ACTCGATC	-0.107 ± 0.06
CCATGCTC	0.084 ± 0.019
CATCCAAG	-0.0693 ± 0.012
AAACATAA	0.244 ± 0.059
AAGTGGGA	0.212 ± 0.0035
AATATACT	0.104 ± 0.069
CGTGTGCC	0.146 ± 0.14
GATAATGA	0.125 ± 0.072
AATGGGAA	0.0482 ± 0.059
CAGGGTCA	-0.0768 ± 0.019
GCTTAGGA	-0.105 ± 0.036
CTTGAAAA	0.0938 ± 0.0069
CGCGCAAG	-0.09 ± 0.021
GTCTGGCA	-0.0283 ± 0.1
ACGTGGCC	0.247 ± 0.0096
GATAATCC	-0.0355 ± 0.034
ACTAGTAA	0.256 ± 0.1
GAAATATA	0.219 ± 0.035
GATATCCC	-0.108 ± 0.023
GCCCACCC	0.206 ± 0.017
CAGCGTGC	0.191 ± 0.014
AACCACGC	0.178 ± 0.04
AAACACGA	0.19 ± 0.11
ACTAGTAT	0.184 ± 0.02
AGGGGAAT	0.0772 ± 0.04

Sequence	PBM 8-mer E-score
TCAAAGGA	0.0761 ± 0.07
CCATGACC	-0.0452 ± 0.14
GATGCATA	0.0327 ± 0.027
CGTTAACA	-0.00101 ± 0.057
AGACAACG	0.246 ± 0.068
AACCTAGT	-0.18 ± 0.029
TGTGCACA	0.132 ± 0.071
ATATGTTC	0.179 ± 0.0093
AATATTAT	0.285 ± 0.026
CGGCCAGA	-0.212 ± 0.006
CGTTCTGC	-0.108 ± 0.038
ATACAAAG	0.0198 ± 0.057
CCGTGACG	-0.0153 ± 0.0018
CGTTACTA	0.108 ± 0.1
ACGTAAAA	0.0973 ± 0.0094
AACAATTC	0.146 ± 0.012
CAACGTGA	0.259 ± 0.05
GTATTGAA	0.119 ± 0.057
AATGTGTA	0.167 ± 0.021
AGCACAGC	-0.163 ± 0.16
TCGGCACA	-0.0668 ± 0.093
AATATATT	0.197 ± 0.047
AAACTATA	0.144 ± 0.062
GGGGACAC	-0.27 ± 0.018
CACGCTCA	0.0695 ± 0.057

Sequence	PBM 8-mer E-score
AATTCATG	0.132 ± 0.0098
CGCATGCA	0.175 ± 0.029
CATAATAA	0.114 ± 0.18
ATAGCTAA	-0.104 ± 0.047
AACCATTG	0.0448 ± 0.0034
ACACGTAG	0.0871 ± 0.035
CATACAAC	0.162 ± 0.012
CGATGTGA	-0.114 ± 0.17
CTATTAAA	0.173 ± 0.011
CCTTCTCA	0.0588 ± 0.1
ACTGTGTG	0.0422 ± 0.088
AAGTGAGT	0.0792 ± 0.0081
CAAATTCA	-0.0652 ± 0.032
CCCATCGA	-0.073 ± 0.074
CGTAGCGC	-0.0505 ± 0.038
CATGTTGG	0.156 ± 0.063
AATAGAGT	0.0159 ± 0.021
AAAGGATG	0.0585 ± 0.087
AAAAAGGC	0.109 ± 0.096
AACGTGGT	0.282 ± 0.0092
AAGAAATG	0.101 ± 0.04
ACAGTATC	0.235 ± 0.0095
ATATATGA	0.0913 ± 0.21
ATAATTTG	0.254 ± 0.031
ATCATATG	0.233 ± 0.0053

Sequence	PBM 8-mer E-score
CAAAAAAC	0.161 ± 0.012
ATATTTAA	0.302 ± 0.021
GGAAGGAA	0.0471 ± 0.045
AACATGTA	0.23 ± 0.087
AAACACGT	0.329 ± 0.093
CGTCCCGA	-0.209 ± 0.12
GCGTGGAC	0.122 ± 0.16
AATCAACA	0.283 ± 0.051
CGCCACGA	-0.137 ± 0.15
CTATAACC	0.0479 ± 0.05
AGGCGCTG	-0.0811 ± 0.026
AGCACATC	0.0162 ± 0.041
CCAATTCG	0.00099 ± 0.067
CCCGCCCC	0.285 ± 0.14
CTTAAATA	0.139 ± 0.023
CATACACG	0.238 ± 0.086
ACCTCTAT	-0.0733 ± 0.13
CAAGAACA	0.0399 ± 0.038
GGACATTA	0.0724 ± 0.14
AGCGGAAA	-0.00668 ± 0.13
CGCTTAAG	-0.0549 ± 0.15
AATCCTCT	0.079 ± 0.071
CTACGTCC	-0.0109 ± 0.12
ATGTCATA	0.1682 ± 0.0013
TAGCTGGA	-0.111 ± 0.035

Sequence	PBM 8-mer E-score
AAAACAGC	0.0957 ± 0.12
ATATATGC	0.0949 ± 0.049
AGGACGGG	-0.111 ± 0.0023
ATGACAAA	0.261 ± 0.11
ATCATGAT	0.312 ± 0.0072
CCACTTAG	0.00666 ± 0.08
GTAAGTTA	0.0737 ± 0.022
CACGCGCC	0.238 ± 0.013
TCGTGGAA	0.163 ± 0.02
CACCTTTC	0.0495 ± 0.029
GGCATCCA	-0.0611 ± 0.057
GATAGGTA	0.24 ± 0.073
AAACACAG	0.153 ± 0.053
CCACGTGG	0.4957 ± 0.00063
CATTATAA	0.107 ± 0.051
AATGATCC	-0.122 ± 0.097
ATCATTGC	0.0872 ± 0.064
CAAGCATA	0.104 ± 0.034
AATCACGC	0.188 ± 0.042
ACAACGTC	-0.0474 ± 0.05
ACGTGTAG	0.1905 ± 0.0018
AAGTTGGC	-0.119 ± 0.0037
